Reference: PubChem BioAssay (NCATS)
Results filed as inconclusive are left out. Calls of active or inactive are those of the source. Unless noted, calls come from the whole dose curve.

Tests used:
[1] = qHTS for Inhibitors of the Functional Ribonucleoprotein Complex (vRNP) of Lassa (LASV) Arenavirus: LASV Primary Screen - GLuc reporter signal (AID 1347082; calls by dose curve; tested in HEK293 reporter line; note: nearly all actives have a fitted effect of over 60% in size; note: potency is the fitted concentration of half-maximal effect)
[2] = qHTS for Inhibitors of the Functional Ribonucleoprotein Complex (vRNP) of Lassa (LASV) Arenavirus: Viability assay - alamar blue signal for LASV Primary Screen (AID 1347083; calls by dose curve; tested in HEK293 reporter line; note: nearly all actives have a fitted effect of over 80% in size; note: potency is the fitted concentration of half-maximal effect)
[3] = qHTS for Inhibitors of the Functional Ribonucleoprotein Complex (vRNP) of Lymphocytic Choriomeningitis Arenaviruses (LCMV): Viability assay - alamar blue signal for LCMV Primary Screen (AID 1347085; calls by dose curve; tested in HEK293 reporter line; note: nearly all actives have a fitted effect of over 80% in size; note: potency is the fitted concentration of half-maximal effect)
[4] = molecular target: Nucleoprotein (Lymphocytic choriomeningitis virus (strain Armstrong)) (UniProt P09992); experiment: qHTS for Inhibitors of the Functional Ribonucleoprotein Complex (vRNP) of Lymphocytic Choriomeningitis Arenaviruses (LCMV): LCMV Primary Screen - GLuc reporter signal (AID 1347086); note: series mostly up to about 57 µM; nearly all actives have a fitted effect of over 70% in size
Sequence of Nucleoprotein (Lymphocytic choriomeningitis virus (strain Armstrong)) (P09992 whole entry, looked up): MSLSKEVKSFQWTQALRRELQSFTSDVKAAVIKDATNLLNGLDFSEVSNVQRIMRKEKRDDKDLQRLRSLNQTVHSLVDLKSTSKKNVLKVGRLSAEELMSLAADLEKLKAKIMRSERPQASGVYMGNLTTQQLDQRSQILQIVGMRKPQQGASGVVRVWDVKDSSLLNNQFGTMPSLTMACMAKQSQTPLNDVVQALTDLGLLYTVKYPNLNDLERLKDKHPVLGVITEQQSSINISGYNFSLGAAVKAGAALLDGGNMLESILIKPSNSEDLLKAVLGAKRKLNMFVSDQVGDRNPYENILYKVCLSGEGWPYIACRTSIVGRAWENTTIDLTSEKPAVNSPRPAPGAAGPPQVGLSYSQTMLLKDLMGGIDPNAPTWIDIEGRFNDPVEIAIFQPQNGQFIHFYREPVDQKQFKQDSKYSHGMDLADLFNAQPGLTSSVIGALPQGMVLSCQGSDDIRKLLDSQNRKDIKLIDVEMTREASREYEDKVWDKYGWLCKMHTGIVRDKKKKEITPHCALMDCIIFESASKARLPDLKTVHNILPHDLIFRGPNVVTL

Measured: Potency

CCOC(=O)Nc1ccc2c(c1)N(C(=O)CCN1CCOCC1)c1ccccc1S2
inactive: [1] | [2] | [3] | [4]

Cc1[nH]c(=O)c(C#N)cc1-c1ccncc1
inactive: [1] | [2] | [3] | [4]

CC(C)(C)NC(=O)[C@H]1CC[C@H]2[C@@H]3CC[C@H]4NC(=O)C=C[C@]4(C)[C@H]3CC[C@]12C
inactive: [1] | [2] | [4]

CO/N=C(\C(=O)N[C@@H]1C(=O)N2C(C(=O)O)=C(CSc3nc(=O)c(O)nn3C)CS[C@H]12)c1csc(N)n1
inactive: [1] | [2] | [3] | [4]

CCCN[C@H]1CCc2nc(N)sc2C1
inactive: [1] | [2] | [3] | [4]

Cc1ccc(-n2[nH]c(C)c(N=Nc3cccc(-c4cccc(C(=O)O)c4)c3O)c2=O)cc1C
inactive: [1] | [2] | [3] | [4]

CNS(=O)(=O)Cc1ccc2[nH]cc(CCN(C)C)c2c1
inactive: [1] | [2] | [4]

COCCCC/C(=N\OCCN)c1ccc(C(F)(F)F)cc1
inactive: [1] | [2] | [3] | [4]

CN1CCN(CCCN2c3ccccc3Sc3ccc(C(F)(F)F)cc32)CC1
inactive: [1] | [2] | [3] | [4]

Cn1cnc([N+](=O)[O-])c1Sc1ncnc2nc[nH]c12
inactive: [1] | [4]
active: [2] 50.1 µM

COC1=CC(=O)C[C@@H](C)[C@]12Oc1c(Cl)c(OC)cc(OC)c1C2=O
inactive: [1] | [3]

COc1ccccc1OCC(O)CN1CCN(CC(=O)Nc2c(C)cccc2C)CC1 (stereo not drawn)
inactive: [1] | [2] | [3] | [4]

CC(C)NC[C@@H](O)COc1ccc(CC(N)=O)cc1
inactive: [1] | [2] | [3] | [4]

O=C(c1ccc(OCCN2CCCCC2)cc1)c1c(-c2ccc(O)cc2)sc2cc(O)ccc12
inactive: [1] | [3]

CC(=O)O[C@]1(C(C)=O)CC[C@H]2[C@@H]3C=C(Cl)C4=CC(=O)[C@@H]5C[C@@H]5[C@]4(C)[C@H]3CC[C@@]21C
inactive: [1] | [2] | [3] | [4]

Nc1ncn([C@@H]2O[C@H](CO)[C@@H](O)[C@H]2O)c(=O)n1
inactive: [1] | [3]

CC(N)C12CC3CC(CC(C3)C1)C2 (stereo not drawn)
inactive: [1] | [2] | [3] | [4]

Nc1nc2c(ncn2COCCO)c(=O)[nH]1
inactive: [1] | [2] | [3] | [4]

O=C1N=C(O)CN1/N=C/c1ccc(-c2ccc([N+](=O)[O-])cc2)o1
inactive: [1] | [2] | [3] | [4]

COC(c1ccccc1)(c1ccccc1)[C@H](Oc1nc(C)cc(C)n1)C(=O)O
inactive: [1] | [2] | [3] | [4]

NCCCC(O)(P(=O)(O)O)P(=O)(O)O
inactive: [1] | [2] | [3] | [4]

CN(CCOc1ccc(NS(C)(=O)=O)cc1)CCc1ccc(NS(C)(=O)=O)cc1
inactive: [1] | [2] | [4]

CN/C(=C\[N+](=O)[O-])NCCSCc1ccc(CN(C)C)o1
inactive: [1] | [2] | [3] | [4]

CCC(=O)O[C@H]1[C@H](O[C@@H]2[C@@H](C)[C@H](O[C@H]3C[C@@](C)(OC)[C@@H](O)[C@H](C)O3)[C@@H](C)C(=O)O[C@H](CC)[C@@](C)(O)[C@H](O)[C@@H](C)C(=O)[C@H](C)C[C@@]2(C)O)O[C@H](C)C[C@@H]1N(C)C
inactive: [1] | [2] | [3] | [4]

COc1cc2c(cc1OC)[C@@H]1CC(=O)[C@@H](CC(C)C)CN1CC2
inactive: [1] | [2] | [3] | [4]

CC(C)c1c(C(=O)Nc2ccccc2)c(-c2ccccc2)c(-c2ccc(F)cc2)n1CC[C@@H](O)C[C@@H](O)CC(=O)O
inactive: [1] | [2] | [4]

CNC(=O)c1cc(Oc2ccc(NC(=O)Nc3ccc(Cl)c(C(F)(F)F)c3)cc2)ccn1
active: [1] 38.5 µM | [3] 17.2 µM

NC(=O)OCC(COC(N)=O)c1ccccc1
inactive: [1] | [2] | [3] | [4]

COC(=O)CCc1ccc(OCC(O)CNC(C)C)cc1 (stereo not drawn)
inactive: [1] | [2] | [3] | [4]

CN1C[C@H]2c3ccccc3Oc3ccc(Cl)cc3[C@@H]2C1
inactive: [1] | [2] | [4]

COc1cc2nc(N3CCN(C(=O)C4CCCO4)CC3)nc(N)c2cc1OC (stereo not drawn)
inactive: [1] | [2] | [3] | [4]

CC[C@H](C)C(=O)O[C@H]1C[C@@H](C)C=C2C=C[C@H](C)[C@H](CC[C@@H]3C[C@@H](O)CC(=O)O3)[C@H]21
inactive: [1] | [2] | [4]
